Source: PubChem BioAssay (NCI)
This is part of a sample that, as a whole, favours compounds with a hit. Of some 83,000 tested, about 20% had one in any assay.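 Each cell line was grown in a 96-well plate and treated with one concentration of compound for 48 hours. Values below 10 were considered active.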 Unmarked numbers belong to inactive results. Active and inactive are the calls of the source.

Key:
Assay in all cases: NCI-60 one-dose screen, 48 h (100 = growth as untreated, 0 = no growth, -100 = all killed)
Settings in all cases: 10 µM unless noted
NCI-H23 lung = tested on: NCI-H23 lung
NCI-H226 lung = tested on: NCI-H226 lung
NCI-H322M lung = tested on: NCI-H322M lung
HOP-62 NSCLC = tested on: HOP-62 NSCLC
NCI-H460 lung = tested on: NCI-H460 lung
HOP-92 NSCLC = tested on: HOP-92 NSCLC
NCI-H522 lung = tested on: NCI-H522 lung
A549/ATCC NSCLC = tested on: A549/ATCC NSCLC
786-0 renal = tested on: 786-0 renal
COLO 205 colon = tested on: COLO 205 colon
DU-145 prostate = tested on: DU-145 prostate
MALME-3M melanoma = tested on: MALME-3M melanoma
MDA-MB-231 breast = tested on: MDA-MB-231 breast
RXF 393 renal = tested on: RXF 393 renal
SF-268 CNS = tested on: SF-268 CNS
SF-295 CNS = tested on: SF-295 CNS
SF-539 CNS = tested on: SF-539 CNS
UACC-257 melanoma = tested on: UACC-257 melanoma
M14 melanoma = tested on: M14 melanoma
K-562 leukemia = tested on: K-562 leukemia

| Compound | growth (NCI-H23 lung) | growth (NCI-H226 lung) | growth (NCI-H322M lung) | growth (HOP-62 NSCLC) | growth (NCI-H460 lung) | growth (HOP-92 NSCLC) | growth (NCI-H522 lung) | growth (A549/ATCC NSCLC) | growth (786-0 renal) | growth (COLO 205 colon) | growth (DU-145 prostate) | growth (MALME-3M melanoma) | growth (MDA-MB-231 breast) | growth (RXF 393 renal) | growth (SF-268 CNS) | growth (SF-295 CNS) | growth (SF-539 CNS) | growth (UACC-257 melanoma) | growth (M14 melanoma) | growth (K-562 leukemia) |
| --- | --- | --- | --- | --- | --- | --- | --- | --- | --- | --- | --- | --- | --- | --- | --- | --- | --- | --- | --- | --- |
| CCOC(=O)C(=Cc1ccccc1F)C(=O)OCC | 99.2% | 96.1% | 94% | 137% | 105% | 103% | 65.2% | 90.3% | 104% | 115% | 71.1% | 94.2% | 93.3% | 102% | 89.9% | 111% | 98% | 83.2% | 85.8% | – |
| Nc1nc(-c2ccc(F)cc2)cc(-c2cnn(-c3ccccc3)n2)n1 | 99.1% | 105% | 93.9% | 101% | 103% | 94.1% | 82.2% | 95.3% | 107% | 105% | 104% | 124% | 102% | 97.4% | 98.8% | 107% | 106% | 95.8% | 117% | – |
| Oc1cccc(Nc2nccc(-c3ccc4ccccc4c3)n2)c1 | 33.2% | 70.8% | 46% | 27.2% | 16.1% | 63.5% | 15.6% | 30.7% | 30.1% | 84.7% | 27.3% | 68% | 37.2% | 37.8% | 47.3% | 25.2% | 11% | 47.3% | 8.25% (active) | – |
| CN1C2CCC1/C(=C\c1ccc(Cl)cc1)C1=C2[C@@H](c2ccc(Cl)cc2)C(C#N)=C(N)O1 (some centres not stated) | 83.5% | 88.2% | 89.9% | 88.9% | 91.6% | 70.4% | 78.3% | 83.1% | 93.2% | 87.5% | 94.5% | 88% | 104% | 68.8% | 85% | 97.8% | 94.2% | 85.9% | 95.2% | – |
| O=C1C(Cl)=C(Cl)C(=O)c2c1nc1n2CCCC1 | 74.3% | 109% | 52.7% | 97.1% | 39.9% | 102% | 85.2% | 98.4% | 94.7% | 5.79% (active) | 96.9% | 73.2% | 96.2% | 99.5% | 95.9% | 100% | 99.9% | 96% | 105% | – |
| NCCN1CCN(c2nccc(-c3ccc4ccccc4c3)n2)CC1 | 87.2% | 81.9% | 54.4% | 74.9% | 17.6% | 27.7% | 81.3% | 52.3% | 47.6% | -78.1% (active) | 84.6% | 60.3% | 23.8% | 43.1% | 63.8% | 90.1% | -4.96% (active) | 68.4% | -66.8% (active) | – |
| CC/C(=C(\c1ccccc1)c1ccc(OCCNC)cc1)c1ccccc1 | -90.5% (active) | -84.1% (active) | -99.5% (active) | -64.2% (active) | -71.3% (active) | -85.6% (active) | -74.9% (active) | -39.2% (active) | -92.7% (active) | -85.5% (active) | -66.8% (active) | -92.9% (active) | – | -97.6% (active) | 1.29% (active) | -99.3% (active) | -98% (active) | -68.4% (active) | -89.7% (active) | -5.96% (active) |
| O=[N+]([O-])c1c(F)cccc1Nc1cccc(F)c1 | 104% | 94.7% | 108% | 102% | 107% | 94.6% | 92% | 106% | 93.9% | 121% | 108% | – | – | 102% | 105% | 87% | 102% | 93.2% | 103% | 95.4% |
| Nc1ccc(Nc2nccc(-c3ccc4ccccc4c3)n2)cc1 | 41.2% | 64% | 64.5% | 44.2% | 17.8% | 65.1% | 27.6% | 25.5% | 58.7% | 49.4% | 67.4% | 59.5% | 46.8% | 50.3% | 49.9% | 64.8% | 55.4% | 58.6% | 26.8% | – |
| CCCN(CCC)CN(CCC)CCC | 96.5% | 95.3% | 97.6% | 113% | 107% | 91.8% | 101% | 91.1% | 94.8% | 116% | 106% | 97.6% | – | 98.2% | 102% | 107% | 102% | 100% | 102% | 95.6% |
| O=C(/C=C/c1ccc(B(O)O)cc1)/C=C/c1ccc(B(O)O)cc1 | 62.4% | 78.1% | 80.9% | 105% | 57.5% | 82.6% | 72.4% | 41.4% | -72.5% (active) | 36.8% | 64.4% | – | 38.6% | 10.2% | 59.2% | 89.8% | 21.6% | 51.9% | 20.5% | 12.9% |
| CCCCN(CCCC)CCC(C)(O)c1cc2ccccc2c2ccccc12 (configuration not stated) | 83.8% | 107% | 73.5% | 106% | 90.1% | 44.2% | 91.4% | 83.5% | 103% | 92.7% | 75% | 30.7% | – | 87.8% | 57.3% | 79.8% | 103% | 82.8% | 90.7% | 15.7% |
| C=CCSc1nnc(-c2ccc(C(C)(C)C)cc2)n1-c1cccc(C(F)(F)F)c1 | 35.4% | 44.7% | 77.7% | 67.3% | 29.3% | 28.9% | 37.3% | 21.2% | 30.4% | 41.1% | 54.3% | 66.1% | – | 18.1% | – | 29.3% | 69.5% | 48.5% | 45.3% | 20.3% |
| O=C(/C=C/c1cccc(Br)c1)c1ccccc1 | 98.7% | 92.8% | 97.7% | 70% | 104% | 79% | 64.1% | 72.7% | 72.3% | 99.7% | 92.1% | 99.3% | 92.7% | 89.9% | 89% | 94.9% | 103% | 81.7% | 91.1% | – |
| Cc1ccc(Nc2c(C(N)=O)cnc3ccc(-c4csc(N)n4)cc23)cc1 | 88.3% | 88.3% | 108% | 96.4% | 100% | 90.2% | 101% | 95.4% | 101% | 96.3% | 103% | – | 98.8% | 98.3% | 106% | 98.7% | 92% | 101% | 98.6% | 113% |
| CC(C)c1c(C(=O)Nc2ccccc2)c(-c2ccccc2)c(-c2ccc(F)cc2)n1CC[C@@H]1CC=CC(=O)O1 | 1.14% (active) | 39.7% | 58.6% | 12.4% | 5.24% (active) | -24.5% (active) | -33.4% (active) | -9.24% (active) | -26.2% (active) | -49.9% (active) | 26.3% | 8.81% (active) | -25.6% (active) | -84.5% (active) | -33.3% (active) | 82.3% | -18.5% (active) | 16.9% | -11.2% (active) | – |
